Assay results reported in PubChem BioAssay (NCATS).
Records with an inconclusive call do not appear. Where a call stands in place of a potency, no number is given. Activity calls are given as the source filed them. Calls follow the shape of the dose curve; as a rule, active = well fitted cell-killing curve with a large enough effect; inconclusive = small, poorly fitted or top-dose-only effect; inactive = flat fitted curve, though single readings scatter.

assay: UWB1.289 Cancer Cell Toxicity qHTS against the NCATS CANVASS Library (AID 1347347); settings: UWB1.289 viability, CellTiter-Glo luminescence, 72 h; series mostly up to 38.3 µM; also: nearly all actives have a fitted effect of over 60% in size
From the text: Natural products and their derivatives continue to be wellsprings of nascent therapeutic potential. However, many laboratories have limited resources for biological evaluation, leaving their previously isolated or synthesized compounds largely or completely untested. To address this issue, the Canvass library of natural products was assembled (https://tripod.nih.gov/canvass), in collaboration with academic and industry researchers, for quantitative high-throughput screening (qHTS) across a diverse set of cell-based and biochemical assays. The pure (>85% purity by liquid chromatography/mass spectrometry [LC/MS]) Canvass library of 346 natural products were submitted by 45 academic laboratories and companies around the world. We collected pure natural products to circumvent deconvolution and structure elucidation due to time and resource limitations. The library was formatted into 1536-well plates and evaluated in 50 qHTS (in an 11-pnt concentration series) bioassays with broad scope of disease-relevant mechanisms. The resulting data set from 50 different assays was then systematically analyzed to identify overall trends and specific natural products with interesting biological activities. Reported herein are the results of each individual qHTS and their corresponding assay protocol. National Center for Advancing Translational Sciences (NCATS), Rockville, MD National Institute of Health (NIH), Bethesda, Maryland
Cancer Cell Toxicity protocol for cell lines COV-362, OV-KATE, OV-SAHO, UWB1.289, UWB1.289-WTBRCA1, HEK-293, HPAF-II, Panc-1005, SW1088, or U-118MG. 1. In a 1536 well, white solid bottom tissue culture plates (Corning 7494), corresponding cells (COV-362, OV-KATE, OV-SAHO, UWB1.289, UWB1.289-WTBRCA1, HEK-293, HPAF-II, Panc-1005, SW1088, or U-118MG) were dispensed in each well at a final concentration of 1000 cells / well (6uL volume) using the Multidrop Combi (Thermo Fisher Scientific) dispenser. 2. The plates were incubated for 4 hours at 37 degrees C/5% CO2/95% Rh. 3. Compounds were pin transferred (~23nL volume) via Wako Pin-tool (Wako Automation, Richmond VA) equipped with a 1536 pin head. The assay plates were treated with compounds in an 11-pnt concentration series with a final concentration range of […] to 85uM. 4. Bortezomib was used as a single dose control (0.5mM column 4, rows 1 - 32) at a final concentration of 1.9uM and as a 16pnt titration (1mM; 1:2 dilution; 16-points; n = 2; column 3, rows 1 - 32) with final concentration range of 0.1nM - 3.8uM. 5. The assay plates were incubated for 72 hours at 37 degrees C/5% CO2/95% Rh. 6. 3uL CellTiter-Glo detection reagent was then added to the plates (columns 2 - 48, rows 1 - 32) and incubated at room temperature for additional 15min. 7. Luminescence signal was acquired via the ViewLux plate reader (PerkinElmer) using a clear filter, 2 second exposure and 2x binning settings.
Potency is read from the fitted curve at half-maximal effect.

Row | SMILES | Potency
1 | CC(=O)N[C@H]1CCN2CCC[C@H]12 | inactive
2 | CCN1C[C@]2(C)CC[C@@H](O)[C@]34C1[C@H](C[C@H]23)C12CCC(CC14)[C@](O)(CO)[C@H]2O (some centres not stated) | inactive
3 | CC[C@@H]1CN2CC[C@@]3(O)C(=Nc4cccc(OC)c43)[C@@H]2C[C@@H]1/C(=C\OC)C(=O)OC | inactive
4 | C[C@]12CC(O)C3[C@@H](CCC4C[C@@H](O)CC[C@@]43CO)[C@@]1(O)CCC2C1=CC(=O)OC1 (some centres not stated) | inactive
5 | CO[C@@H](/C=C/CC/C=C/C(=O)O)[C@@H](O)[C@H](C)/C=C(\C)[C@@H](O)[C@H](C)C(=O)CCCC1CC(=O)NC(=O)C1 | inactive
6 | CNCCc1ccccc1 | inactive
7 | NCCc1ccccc1 | inactive
8 | CC1=CC2CC[C@@H]3[C@@H](C)C[C@H](C)[C@@H](C1)N23 (some centres not stated) | inactive
9 | CC1=CC(=O)C2=C(C)C[C@H](O)[C@@H]3[C@H](OC(=O)[C@@H]3C)[C@@H]12 | inactive
10 | CC[N@@+]1([O-])C[C@]2(C)CC[C@@H](O)[C@@]34C5C[C@H]6CC[C@@]5(C(C[C@H]23)C41)[C@H](O)[C@@]6(O)CO (some centres not stated) | inactive
11 | COC(=O)C1=C2Nc3ccccc3[C@@]23CCN2CC(C(C)=O)C1C[C@H]23 (some centres not stated) | inactive
12 | C=C1[C@@H](C)[C@H]2[C@H](Cc3ccccc3)NC(=O)[C@]23OC(=O)/C=C/[C@H](O)CCC[C@@H](C)C/C=C/[C@H]3[C@@H]1O | 5.94 µM (active)
13 | CCN1C[C@]2(C)CC[C@H](O)[C@]34C1C(C[C@H]23)[C@@]12CC[C@H](CC14)[C@](O)(COC(=O)c1ccc(OC)c(OC)c1)[C@H]2O (some centres not stated) | inactive
14 | CO[C@H](c1ccccc1)[C@H]1NC(=O)C(C)NC(=O)C(C[C@@H](C)CO)N(C)C(=O)[C@@H](C(O)c2cn(C(C)(C)C3CO3)c3ccccc23)NC(=O)C(C(C)C=C(C)C)NC(=O)C(CC(C)C)N(C)C(=O)C(C(C)C)NC1=O (some centres not stated) | inactive
15 | CNCCc1c[nH]c2ccccc12 | inactive
16 | c1ccc2c3c([nH]c2c1)CNCC3 | inactive
17 | C[C@@H]1CC[C@@H](c2ccoc2)N2C[C@@]3(CC[C@@H]12)CS[C@@]1(CC[C@H]2[C@H](C)CC[C@@H](c4ccoc4)N2[C@@H]1O)C3 | 6.66 µM (active)
18 | CCC(=O)CCCCC[C@@H]1NC(=O)[C@H]2CCCCN2C(=O)[C@H]([C@@H](C)CC)NC(=O)[C@H](Cc2cn(OC)c3ccccc23)NC1=O | 2.11 µM (active)
19 | CO[C@@H](/C=C/CC/C=C/C(=O)O)[C@@H](O)[C@H](C)[C@@H](O)/C(C)=C/[C@H](C)C(=O)CCCC1CC(=O)NC(=O)C1 | inactive
20 | CNCCc1ccc(O)cc1 | inactive
21 | COc1ccc(C23Oc4cc(OC)cc(OC)c4[C@](O)([C@H](c4ccccc4)C2C(=O)NCCCCNC(=O)c2ccccc2)[C@@H]3O)cc1 (some centres not stated) | inactive
22 | CCC[C@H]1CC[C@H]2[C@H](C)CCC[C@H]2N1 | inactive
23 | O=C(c1ccccc1O)c1[nH]c(Cl)c(Cl)c1-n1c(C(=O)c2ccccc2O)cc(Cl)c1Cl | 3.75 µM (active)
24 | CN(C)Cc1c[nH]c2ccccc12 | inactive
25 | CCCCC[C@@H]1OC(=O)[C@@H](C)N(C)C(=O)[C@H](CCCCC)OC(=O)C(C)N(C)C(=O)[C@H](CCCCC)OC(=O)[C@@H](C)N(C)C(=O)[C@H](CCCCC)OC(=O)C(C)N(C)C1=O (some centres not stated) | 13.3 µM (active)
26 | CN1C(=O)[C@]23CC4C(C)(C)[C@@]5(C[C@@]41CN2CC[C@@]3(C)O)C(=O)Nc1c5ccc2c1OC=CC(C)(C)O2 (some centres not stated) | inactive
27 | C/C=C1/CN2CC[C@]34C(=Nc5ccccc53)[C@@H]2C[C@@H]1[C@H]4C(=O)OC | inactive
